Assay outcomes deposited in PubChem BioAssay by National Center for Advancing Translational Sciences (NCATS).
D2 ag-1: D2 dopamine receptor (human) agonism; P14416; HEK293 T-REx D2 cells, calcium flux agonist mode; activation, % at 2 µM; 340,000 tested, 0.53% active; AID 485358;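 active means activation over 3 SD above normal in the single-dose calcium agonist read, cut at about 30% in these data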
Target sequence (P14416 whole entry, looked up): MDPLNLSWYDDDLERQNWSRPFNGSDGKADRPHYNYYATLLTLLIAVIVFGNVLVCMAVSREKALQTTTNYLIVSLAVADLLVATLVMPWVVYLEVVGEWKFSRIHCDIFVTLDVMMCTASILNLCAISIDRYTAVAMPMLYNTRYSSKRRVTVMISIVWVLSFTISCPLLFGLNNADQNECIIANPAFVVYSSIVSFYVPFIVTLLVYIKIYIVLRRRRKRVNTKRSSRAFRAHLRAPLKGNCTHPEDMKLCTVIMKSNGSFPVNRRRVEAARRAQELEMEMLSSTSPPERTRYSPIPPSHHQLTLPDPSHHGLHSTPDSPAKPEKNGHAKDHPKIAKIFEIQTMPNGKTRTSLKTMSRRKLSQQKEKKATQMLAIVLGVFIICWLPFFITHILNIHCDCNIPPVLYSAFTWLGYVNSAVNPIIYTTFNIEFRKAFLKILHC
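Tetracycline-induced HEK293 Trex cells with D2 receptor force-coupled to calcium signaling, plated overnight at 30 C and loaded with no-wash calcium dye. Calcium flux read kinetically for 180 s after compound addition; responses flag agonists.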
D2 PAM-1: D2 dopamine receptor (human) potentiation | P14416 | HEK293 T-REx D2, calcium flux, EC20 dopamine potentiation | potentiation, % at 10 µM | 340,000 tested, 0.34% active | AID 485347;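 active means potentiation over 3 SD above the plate norm, cut at about 30% in these data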
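Using a no-wash calcium dye in inducible, force-coupled HEK293 Trex cells expressing D2, we tracked fluorescence each second for 180 s after compound, then for 180 s after EC20 dopamine to detect augmented signalling.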
D2 antag: antagonizes the human D2 dopamine receptor. HEK293 TREx D2 cells, calcium flux, dopamine EC80. 340,000 tested, 2% active. P14416. inhibition, % at 10 µM; in the data active means inhibition above about 30%; inactive means below that, where a call was filed
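Measurement of antagonist activity uses fluorescent calcium dye in inducible HEK293 T-REx D2 cells: 10 s baseline, compound addition with 180 s read, EC80 dopamine addition with a further 180 s read.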
D2 PAM-2: human D2 receptor positive allosteric modulation | DiscoveRx D2 beta-arrestin cells, luminescence, 90 min; 100% = 57 uM dopamine signal | potentiation, % (no concentration beside the values) | 360,000 tested, 0.23% active | AID 624464; in the data active means potentiation above about 50%; inconclusive means mostly about 30% to 49%
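PathHunter D2 cells, attached overnight at 37 deg C, received compound in DMSO plus dopamine at EC20 (50 nM final) for 90 min at 37 deg C. Beta-arrestin recruitment was read as luminescence after 1 h with detection reagent at ambient temperature.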
D2 ag-2: human D2 receptor agonism in beta-arrestin assay; P14416; DiscoveRx PathHunter D2 beta-arrestin, luminescence, 90 min; 100% = 57 uM dopamine signal; activation, % (no concentration beside the values); 360,000 tested, 0.084% active; AID 624465; in the data active means activation above about 40%; inconclusive means between about 15% and that limit
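DiscoveRx PathHunter D2 beta-arrestin cells (2,100/well) attached overnight, then compound-stimulated 90 min at 37 C in HBSS/10 mM HEPES/0.1% Tween-20 buffer; beta-galactosidase complementation read by luminescence after 1 h at ambient temperature. Dopamine 57 uM final (EC100) as control.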
Large screens that a line does not name were inactive. Compounds with a hit are over-represented: about 2.4% of the library has one in this group of screens.

COc1cccc(CNC(=O)c2cc(S(=O)(=O)N3CCCCC3)cn2C)c1	none (no result: D2 antag, D2 PAM-2, D2 ag-2)
COc1cc(SC)ccc1C(=O)Nc1nc2ccccc2[nH]1	D2 antag 34
CCOC(=O)Cn1cnc2c(nnn2-c2ccc(F)cc2)c1=O	D2 antag 32
CCCOc1ccc(C2C(=O)N(C3CCCCCC3)CC(=O)N2C(C)C)cc1OC (stereo unspecified)	none (no result: D2 ag-1, D2 antag, D2 PAM-2, D2 ag-2)
COCCCn1c(SCc2nnc(-c3ccccc3)o2)nc2sc3c(c2c1=O)CCC3	D2 PAM-1 32.8
CCc1ccccc1NC(=O)c1nn(-c2ccc(C)cc2)c(=O)c2c1c1ccccc1n2C	none (no result: D2 antag, D2 PAM-2, D2 ag-2)
COc1ccccc1CNC(=O)c1ccc2c(c1)sc1nc(-c3ccc(F)cc3)cn12	none (no result: D2 antag, D2 PAM-2, D2 ag-2)
Fc1ccc(N2CCN(Cc3cnc(Cl)s3)CC2)cc1	D2 ag-1 39
O=C(CSc1nc2nc[nH]c2c(=O)[nH]1)NC1CCCCC1	D2 antag 48
COc1ccc(NC(=O)C2CCCNC2)cc1OCC(C)C (stereo unspecified)	none
COc1cccc(CSc2nc(-c3ccccc3OC)nc3c2Cc2c(CO)cnc(C)c2O3)c1	none (no result: D2 antag, D2 PAM-2, D2 ag-2)
COc1ccc(CN2CCN(CCCc3ccccc3)CC2)c(OC)c1	none (no result: D2 PAM-2, D2 ag-2)
CCc1ccc(S(=O)(=O)NCc2nc3cccnc3n2Cc2ccccc2Cl)cc1	none (no result: D2 antag, D2 PAM-2, D2 ag-2)
COCCCNCCOc1ccccc1-c1ccccc1	D2 antag 92.5
Cn1c(SCc2ccccc2)nnc1-c1cnccn1	D2 antag 37.1
CS(=O)(=O)N1CCN(c2cnn(-c3ccccc3)c(=O)c2Cl)CC1	none
COc1ccc(-c2cccc(NS(=O)(=O)c3cc(C)c(Cl)cc3C)c2)nn1	none (no result: D2 antag, D2 PAM-2, D2 ag-2)
COc1ccccc1NC(=O)CNC(c1ccccc1)c1ccccc1	D2 antag 36.0 (no result: D2 PAM-1)
COc1ccccc1CNC(=O)C1CCN(Cc2nc(-c3ccc(OC)c(OC)c3)oc2C)CC1	none (no result: D2 antag, D2 PAM-2, D2 ag-2)
COc1ccc(OCc2cc(/C=N\NC(=O)c3ccccc3)ccc2OC)cc1	none
CC(C)N(C(=O)CSc1nc2ccccc2n1Cc1ccccc1)C(C)C	D2 PAM-1 36
CN1CCN(/C=N/C2=C(C#N)C(c3ccccc3)C3=C(CC(C)(C)CC3=O)O2)CC1 (stereo unspecified)	D2 PAM-1 36
COc1ccc(-c2nnc(SCC(=O)Nc3cc(OC)ccc3OC)nc2-c2ccc(OC)cc2)cc1	none (no result: D2 antag, D2 PAM-2, D2 ag-2)
CC(NC(=O)COc1cccnc1[N+](=O)[O-])c1ccc(F)cc1 (stereo unspecified)	D2 PAM-1 34
O=C(Nc1cccc(C(F)(F)F)c1)c1cc(CN2CCOCC2)on1	none (no result: D2 antag, D2 PAM-2, D2 ag-2)
CC1CCCN(CCCOc2ccc(Br)cc2Cl)C1 (stereo unspecified)	D2 antag 36
C[N+]1(CC(=O)Nc2ccc(F)cc2)CCN(C(=O)c2ccco2)CC1	D2 PAM-1 43
Cc1ccc(Nc2ncnc3onc(C)c23)cc1Cl	none (no result: D2 antag, D2 PAM-2, D2 ag-2)
COc1ccc(CCNC(=O)CCC(=O)c2cccs2)cc1OC	D2 antag 43.9
Cc1c(C(=O)N2CCCCCC2)nnn1-c1nonc1N	D2 antag 41
O=C(C1CC1)N1CCc2cc(Br)cc(S(=O)(=O)Nc3ccc(C(F)(F)F)cc3)c21	none (no result: D2 antag, D2 PAM-2, D2 ag-2)
COC(=O)c1ccc(NC(=O)COc2cccc(-n3cnnn3)c2)cc1	none
Cc1cn2c(=O)cc(COC(=O)c3cccc(NC(=O)C(C)Oc4ccccc4)c3)nc2s1 (stereo unspecified)	none (no result: D2 antag, D2 PAM-2, D2 ag-2)
O=C(CSc1nc2ccccc2n1Cc1cccc(C(F)(F)F)c1)NCc1ccccc1	none (no result: D2 antag, D2 PAM-2, D2 ag-2)
Cc1ccc(-c2noc(-c3ccc(NC4CCCC4)c([N+](=O)[O-])c3)n2)cc1	none (no result: D2 ag-1, D2 antag, D2 PAM-2, D2 ag-2)
COCc1c(C(=O)NC2CCCCCC2)oc2ccccc12	D2 ag-1 31, D2 ag-2 inconclusive
COc1cccc(C(=O)CSc2nc3cccnc3n2C)c1	D2 antag 37
Cc1nc(NC(=O)CSc2nncs2)c(Cl)cc1Cl	none
COc1cccc(N2CCN(c3ncnc4c3[nH]c3ccccc34)CC2C)c1 (stereo unspecified)	none (no result: D2 PAM-2, D2 ag-2)
COC(=O)CSc1nc2ccccc2nc1SCC(=O)OC	D2 PAM-1 31.1
COc1ccccc1CNC(=O)CCNS(=O)(=O)c1ccc2c(c1)oc(=O)n2C	D2 antag 67
O=C(CN1CCN(S(=O)(=O)c2ccc(Br)cc2)CC1)Nc1ccc(F)cc1F	none
Cc1cc(C(=O)Cn2nc(C(=O)O)c3ccccc3c2=O)c(C)n1-c1ccc(OC(F)F)cc1	D2 PAM-1 36
CCOc1cc2[nH]c(=S)n(Cc3ccc(C(=O)NCCN(CC)CC)cc3)c(=O)c2cc1OCC	D2 antag 49.7
CC(C)OP(=O)(c1ccc(N(C)C)cc1)C(O)c1ccncc1 (stereo unspecified)	D2 antag 32
CCn1c(C)cc(C(=O)CSc2nnnn2C2CCCC2)c1C	D2 antag 30.4
Cc1ccc(C2=CC(c3ccccc3F)n3c(nc4ccccc43)N2)cc1C (stereo unspecified)	none (no result: D2 antag, D2 PAM-2, D2 ag-2)
CCCC(=O)Nc1nc(C(=O)OCC)cs1	none
CCCCN(CC)CCNC(=O)c1c(C)oc2ncnc(N3CCOCC3)c12	none (no result: D2 ag-1, D2 antag, D2 PAM-2, D2 ag-2)
Cc1c(Cl)cccc1NC(=O)CN1CCN(CCO)CC1	D2 antag 31.3
COc1ccccc1N1CCN(CCCCCCOc2ccc(F)cc2)CC1	D2 antag 81.1
CCCCNC(=O)CSc1nc2n[nH]c(C)c2c(=N)n1-c1ccccc1CC	none (no result: D2 antag, D2 PAM-2, D2 ag-2)
Nc1ccc(C(=O)N2CCN(S(=O)(=O)c3ccc(Br)cc3)CC2)cc1[N+](=O)[O-]	D2 antag 35
CCN(CC)C(=O)Cn1c(=O)n(Cc2ccc(C(=O)NCCc3ccc(OC)c(OC)c3)cc2)c(=O)c2ccccc21	none (no result: D2 antag, D2 PAM-2, D2 ag-2)
COc1ccccc1CNC(=O)CN1C(=O)COc2ccc(S(=O)(=O)Nc3ccccc3)cc21	none (no result: D2 ag-1, D2 antag, D2 PAM-2, D2 ag-2)
COc1ccc(-c2nc3c4ccccc4n(CC(=O)Nc4cc(F)ccc4F)c(=O)n3n2)cc1	none (no result: D2 ag-1, D2 antag, D2 PAM-2, D2 ag-2)
CCOC(=O)C1(CCc2ccccc2)CCN(Cc2cccc3nccnc23)CC1	D2 antag 65.3
Cc1sc2nc(CSC(C)C(=O)NC3(C#N)CCCCC3)[nH]c(=O)c2c1C (stereo unspecified)	D2 antag 38.3
CCc1noc(C)c1C(=O)NNC(=O)c1ccc(Br)cc1	D2 antag 37
COc1ccc(-c2nc(-c3ccccc3)c(-c3ccc(F)cc3)[nH]2)c(OC)c1C	none (no result: D2 antag, D2 PAM-2, D2 ag-2)
Cc1ccc(NC2=C/C(=N/S(=O)(=O)c3cccs3)c3ccccc3C2=O)cc1C	D2 PAM-2 76, D2 ag-2 inconclusive
c1ccc(COc2ccc(OCCCCN3CCCCC3)cc2)cc1	none
Nc1c(C(=O)Nc2ccccc2Cl)nnn1Cc1cccc(Cl)c1	none (no result: D2 antag, D2 PAM-2, D2 ag-2)
O=C1CCCc2ccccc2N1	D2 PAM-1 46
